# Screening results from PubChem.
# A selection: hits, their analogues and other compounds. The true share with any hit is near 10%.
# RORgamma inh: ROR gamma (mouse) transcription inhibition; P51450; Drosophila S2 Gal4-RORgamma UAS-luciferase reporter, 20 h; Potency, µM (series often up to 53.6 µM), hits mostly inhibitors; actives 5.4% (n = 310,000); AID 2551; further: nearly all actives have a fitted effect of over 60% in size
# Target sequence (P51450 whole entry, looked up, the tested form may be a part): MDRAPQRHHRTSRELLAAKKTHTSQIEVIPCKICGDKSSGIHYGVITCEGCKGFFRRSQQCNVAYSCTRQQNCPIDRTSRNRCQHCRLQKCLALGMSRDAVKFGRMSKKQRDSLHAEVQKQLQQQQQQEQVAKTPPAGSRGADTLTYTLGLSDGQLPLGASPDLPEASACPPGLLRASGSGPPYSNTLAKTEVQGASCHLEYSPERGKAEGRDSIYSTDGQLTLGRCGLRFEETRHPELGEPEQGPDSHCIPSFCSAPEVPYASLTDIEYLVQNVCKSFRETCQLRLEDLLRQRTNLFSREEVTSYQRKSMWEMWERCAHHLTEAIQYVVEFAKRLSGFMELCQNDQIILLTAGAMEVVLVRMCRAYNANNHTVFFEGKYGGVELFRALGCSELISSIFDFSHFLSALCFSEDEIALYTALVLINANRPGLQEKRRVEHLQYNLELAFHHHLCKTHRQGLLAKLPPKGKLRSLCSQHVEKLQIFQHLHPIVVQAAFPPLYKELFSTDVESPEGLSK
#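 A Gal4/UAS one-hybrid system in insect cells: metallothionein-promoter Gal4–ROR gamma fusion plus Photinus luciferase reporter. Copper sulfate 700 uM final, 20 hr ambient incubation, luminescent detection after 10 min with reagent.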
# SW480 rerep: induces DNA re-replication in SW480 colon adenocarcinoma cells; SW480 DNA re-replication, Hoechst DNA content imaging, 48 h; Potency, µM (top dose mostly 46.1 µM), hits mostly activators; actives 1.8% (n = 340,000); AID 624297; further: nearly all actives have a fitted effect of over 55% in size
#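 250 cells/well; 23 nL cpd via pin tool; 48 hr, 37 C, 5% CO2; Hoechst 40 min; imager read of total nuclear intensity, ex 405/em 500-530 nm.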
# ELG1 DNA repair: blocks ELG1-dependent DNA repair in HEK293T cells; HEK293T ELG1-luciferase reporter, luminescence, 16 h; DNA damage induced by 5-fluorouridine; Potency, µM (doses to about 46.1 µM), most hits filed as inhibitors; actives 2.3% (n = 330,000); further: nearly all actives have a fitted effect of over 55% in size
#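 Overnight (16 hr) co-exposure of 2,000 cells/well to 5-fluorouridine and compound at 37 °C preceded detection. Luciferase was quantified via ONE-Glo luminescence; loss of signal denotes inhibition.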
# MCF10A rerep: DNA re-replication induction in MCF 10a cells; Potency, µM (titrated, usually from 46.1 µM), most hits filed as activators; MCF 10A DNA re-replication, Hoechst nuclear intensity, 48 h; actives 2.9% (n = 350,000); AID 624296; further: nearly all actives have a fitted effect of over 50% in size
# Gal4-VP16 FLuc: inhibits Gal4-VP16 luciferase reporter, ROR gamma counter-screen | Potency, µM (highest dose often 53.6 µM), hits mostly inhibitors | actives 3.5% (n = 310,000) | Drosophila S2 Gal4-VP16 UAS-luciferase, luminescence, 20 h | AID 2546;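 further: Gal4-VP16 expression switched on by copper sulfate through the metallothionein promoter; nearly all actives have a fitted effect of over 50% in size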
# Hits are given with their value; i = inactive; ? = inconclusive; nt = not tested or not shown; [ ] = dose if it differs, or a comment. The call rests on the fitted dose curve; in most records, active means well fitted curve in the direction sought with a large enough effect; inconclusive means small, poorly fitted or top-dose-only effect, or another doubt; inactive means no such curve, though single readings can be large; an effect the other way counts as inactive or inconclusive.
SMILES,RORgamma inh,SW480 rerep,ELG1 DNA repair,MCF10A rerep,Gal4-VP16 FLuc
CCOC(=O)c1c2c(n(C)c1C)C(=O)C(=O)c1ccc(Br)cc1-2,nt,2.6µM,nt,2.1µM,nt
CN1CCN(C(=O)c2ccccc2N(Cc2ccccc2)S(=O)(=O)c2ccccc2)CC1,i,i,i,i,i
CCOc1ccc(CNC(=S)NCc2ccc(OCC)cc2)cc1,10µM,i,i,i,?
COc1ccc(S(=O)(=O)NCC(=O)N(CC(=O)NCC2CCCO2)Cc2ccccc2)cc1 (centres undefined),i,i,i,i,i
COc1ccc(CN(C(=O)Cc2c[nH]c3ccccc23)C(C(=O)NC2CCCCC2)c2ccc(C)o2)cc1 (centres undefined),i,i,20.6µM,?,i[0.365 µM]
COC(=O)c1ccc([C@@H]2C[C@H]3CN(Cc4cccnc4)C(=O)[C@]34CCCN24)cc1,i,i,i,i,i
Cc1c(Cl)cccc1NC(=S)NCc1ccc(F)cc1,2.2µM,i,i,i,5µM
CNC(=O)COc1ccc(-c2nn(C)c(=O)c3ccccc23)cc1,i,i,?,i,i
C=C1C(=O)C2=CC1CCC(=O)C1(C)CCC(OC(C)=O)C(C)(C)C1CC2O (centres undefined),nt,2.1µM,nt,9.2µM,nt
C/C(Cl)=C\Cn1c(Nc2ccccc2)nc2c1c(=O)n(C)c(=O)n2C,i,i[9.22 µM],11µM,i,i
CCN(C[C@H]1N[C@@](CC)(C(=O)OC)[C@H]2C(=O)N(C)C(=O)[C@@H]12)S(=O)(=O)c1ccc(F)cc1,nt,i,i,i,nt
Cc1ccc(-c2n[nH]c(=S)n2C)cc1,?,i,i,i,?
COC(=O)c1[nH]c2cccc(OC)c2c1NC(=O)CCN1CCN(c2cccc(Cl)c2)CC1,i,nt,18.4µM,nt,i
COc1ccccc1C(=O)Nc1ccnn1C1CCN(CC2CC=CCC2)CC1 (centres undefined),i,i,?,i,i
O=[N+]([O-])c1cccnc1N/N=C/c1ccccc1O,i,0.82µM,?,i,i
CCOC(=O)c1ccc(CC(=O)c2ccc(O)cc2O)o1,i,i,?,i,i
COc1ccc(/C=C/C(=O)N[C@H](C(=O)O)C(C)C)cc1,i,i,i,i,i
CCOc1ccc(NC(=O)CN(C)C(=O)c2cc3c(s2)CCC(C)C3)cc1OCC (centres undefined),nt,i,i,i,nt
O=C(Nc1cc(=O)c2ccccc2o1)N1CCCCC1,i,i,15µM,?,i
CC(=O)c1cccc(NC(=O)c2ccc(-c3ccccc3[N+](=O)[O-])o2)c1,?,i,?,18.4µM,7.08µM
CCOc1ccc(OCCn2c(=S)[nH]c3ccccc32)cc1,5µM,i,i,i,5µM
O=C(CCSc1ccc(F)cc1)Nc1ccc(-n2cnnn2)cc1,i,i,18µM,i,i
N/C(=N\OC(=O)/C=C/c1ccccc1Cl)c1ccccn1,11µM,i,?,i,i[10 µM]
CC(C)(C)c1ccc(C(=O)NCCOc2ccccc2F)cc1,7.08µM,i,?,i,6.31µM
O=[N+]([O-])c1ccccc1N/N=C1\CC2CC=CC12 (centres undefined),i,i,?,i,i
SMILES,RORgamma inh,SW480 rerep,ELG1 DNA repair,MCF10A rerep,Gal4-VP16 FLuc
CN(Cc1ccco1)c1ncnc2ccc(-c3ccc4c(c3)OCO4)cc12,i,i,?,i,i
CCOc1cc(N2CCOCC2)c(OCC)cc1NC(=O)Cc1cccc2ccccc12,i,i,18µM,i,i
CN(Cc1cccs1)C(=O)C1CCN(S(=O)(=O)c2ccccc2)CC1,nt,i,i,i,nt
Cc1cccc(C(=O)OCC(=O)NN2C(=O)NC3(CCC(C)CC3)C2=O)c1O (centres undefined),nt,i,?,i,nt
Cc1ccccc1NC(=O)/C=C/c1cccs1,?,i,?,i,?
O=C(NC(=S)NCC1CCCO1)C(c1ccccc1)c1ccccc1 (centres undefined),7.1µM,?,i,i,6.3µM
CCOC(=O)c1ccc(N2CCN(c3cc(C)ccc3C)CC2)c(N)c1,i,?,i,18µM,i
COc1cccc(NC(=O)N(Cc2cc3cc(C)cc(C)c3[nH]c2=O)CC2COCCO2)c1 (centres undefined),i,i,7.3µM,i,i
NS(=O)(=O)c1cccc(NC(=O)CSc2nnc(C3CC3)n2Cc2ccccc2)c1,i,i,?,i,i
O=C(NC(=S)Nc1ccc2c(c1)OCO2)c1ccccc1,4.47µM,i[9.22 µM],?,i,?
CCCC(=O)N(c1ccc(OCC)cc1)S(=O)(=O)c1ccc2c3c(cccc13)C(=O)N2C,i,i,i,?,i
CC(C)n1cc(CN2CCC(C(=O)Nc3ccc(Oc4ccccc4F)cc3)CC2)cn1,i,?,i,i,?
Cc1c(Cl)cccc1NC(=O)CS(=O)(=O)c1ccccc1,i,i,i,i,i
Cc1c(C)n(CCCN(C)C)c2ncnc(Nc3ccccc3)c12,i,i,?,?,i
CNC(=S)NNC(=O)c1ccc(C(C)(C)C)cc1,2.2µM,i,?,i,?
CC(C(=O)c1ccc(-c2ccccc2)cc1)[n+]1ccccc1 (centres undefined),?,i,i,i,i
COC(=O)c1c(-c2cc(OC)c(OC)c(OC)c2)c2ccnc(OCc3ncccn3)c2c(=O)n1Cc1ccnc(C)c1,i,nt,nt,nt,i
CCOc1ccc(OCC(=O)Nc2ccc(OC)cc2)cc1,i,i,i,i,i
COc1ccc(NC(=O)/C(C#N)=C/c2ccc(OCCN3CCOCC3)c(OC)c2)c(OC)c1,?,i,i,i,i
C/C(=N\NC(=O)c1ccc(Cl)c(Cl)c1)c1ccccn1,0.089µM,?,?,i,0.0028µM
CN(C)c1ccc(/C=N/NC(=O)c2ccc3c(c2)OCO3)cc1,?,i,?,i,i
COc1cccc(C(=O)NCCS(=O)(=O)NCCc2ccc(OC)c(OC)c2)c1,nt,i,i,i,nt
Cc1cc2nc(-c3ccccc3)cc(=O)n2[nH]1,13µM,i,?,i,?
CCOC(=O)c1c(NC(=O)COC)sc(C)c1C,i,i,i,i,i
O=S(=O)(Nc1cccc(S(=O)(=O)N2CCCCCC2)c1)c1ccc(F)cc1F,nt,i,i,i,nt
SMILES,RORgamma inh,SW480 rerep,ELG1 DNA repair,MCF10A rerep,Gal4-VP16 FLuc
CNc1c([N+](=O)[O-])cnn1-c1cccc(Cl)n1,i,i,?,i,i[10 µM]
Cc1c(-c2n[nH]c(=S)n2-c2ccc(Br)cc2)nnn1-c1ccc(Cl)cc1,i,i,i,?,i[10 µM]
COc1ccc(CC(=O)OCC(=O)NC2CCCC(C)C2C)cc1 (centres undefined),nt,i,i,i,nt
Cc1onc(-c2ccccc2Cl)c1C(=O)N[C@@H](C)c1ccccc1,nt,i,nt,i,nt
CCN(Cc1ccc2c(c1)OCO2)C(=O)/C=C/c1cccc(Br)c1,i,i,i,?,i
COc1cc(OC)cc(C(=O)N/N=C/c2ccc(OC)c(COc3ccc(F)cc3)c2)c1,4µM,5.8µM,i,5.8µM,?
O=C(NC1CCN(CCc2c[nH]c3ccccc23)CC1)c1ccccc1,i,i,i,i,i
CCc1ccc(CN(C)C(=O)c2cc(COc3cccc4cnccc34)on2)cc1,i,i,?,21µM,?
COc1ccc(CN(C)Cc2cc(=O)n3ccsc3n2)c(OC)c1OC,i,i,i,i,i
Cn1c2ccccc2c2cc(/C=N/NC(=O)c3cc(O)ccc3O)ccc21,?,i,i,3.7µM,?
Cn1nnnc1Sc1ncnc2scc(-c3cccc(Br)c3)c12,nt,?,13µM,?,nt
